# Compound activity deposited in PubChem by several laboratories.
# In the library only some 27% were active in any assay of this set; here they are far more common.
# CYP2C19 inh – inhibitors of human CYP2C19. P33261. 96,000 tested, 21% active. CYP2C19 Supersomes, luciferin-H EGE luminescence, 30 min. inhibition, % at 5 µM. AID 778;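 active = CYP2C19 inhibition above a set limit at 5 µM in the primary screen, cut at about 50% in these data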;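 also: plate controls were negative control wells for no effect and 2.5 mM tranylcypromine positive control for full effect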
# CYP2C9 inhib – blocks human cytochrome P450 2C9; P11712; CYP2C9 Supersomes, luciferin-H conversion, luminescence; inhibition, % at 5 µM; 96,000 tested, 20% active; AID 777;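 active = blocking of liver enzyme CYP2C9 beyond about 50% at 5 µM, limit read from the data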
# Target sequence (P11712 whole entry, looked up): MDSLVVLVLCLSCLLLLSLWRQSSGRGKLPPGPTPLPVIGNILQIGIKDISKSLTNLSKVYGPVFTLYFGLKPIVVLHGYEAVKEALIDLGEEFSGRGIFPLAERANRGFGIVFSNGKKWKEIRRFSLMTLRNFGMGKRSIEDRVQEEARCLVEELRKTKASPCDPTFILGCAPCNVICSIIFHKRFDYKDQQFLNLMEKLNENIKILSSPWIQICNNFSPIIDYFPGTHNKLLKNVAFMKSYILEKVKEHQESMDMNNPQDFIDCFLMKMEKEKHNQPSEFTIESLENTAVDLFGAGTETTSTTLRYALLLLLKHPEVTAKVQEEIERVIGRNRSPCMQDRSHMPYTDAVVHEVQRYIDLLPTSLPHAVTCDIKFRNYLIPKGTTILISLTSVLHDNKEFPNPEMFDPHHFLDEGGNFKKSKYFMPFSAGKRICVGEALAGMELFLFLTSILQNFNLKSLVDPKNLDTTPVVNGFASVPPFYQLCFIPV
# Cav3 T inh – inhibitors of human Cav3.2 T-type calcium channel | 100,000 tested, 4% active | B-score at 10 µM | Cav3.2-expressing cells, Fluo-4 calcium fluorescence FDSS; hits give low values | AID 449739;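 active = single-dose well whose peak fluorescence ratio is a statistical outlier from its plate by either plate-standardised score or position-corrected B-score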
# CYP2C19 activ – cytochrome P450 2C19 (human) activation; recombinant CYP2C19, luciferin-H EGE luminescence; hits give high values; 0 = fully inhibited enzyme, 1 = untreated enzyme; 96,000 tested, under 10 active; AID 1025; P33261; activation factor at 5 µM;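 active = activation factor of at least 2 at 5 µM in the primary screen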;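 also: 0 = wells with 2.5 mM tranylcypromine and 1 = vehicle-only wells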
# CYP2C9 activ – activators of human CYP2C9 | recombinant CYP2C9, luciferin-H conversion, luminescence; hits give high values; factor 1 = untreated enzyme, 0 = blocked | P11712 | activation factor at 5 µM | 96,000 tested, 1.4% active;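 active = activation factor of 2 or more for CYP2C9 at a 5 µM dose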;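 also: 0 = sulfaphenazole-blocked wells and 1 = vehicle-only wells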
# An asterisk follows results filed as active; nt = no result shown.
SMILES,CYP2C19 inh,CYP2C9 inhib,Cav3 T inh,CYP2C19 activ,CYP2C9 activ
Cc1cc(C)c2ccc(C(=O)O)nc2c1O,-13.3,-12.5,-1.29,1.1,1.1
O=c1oc2ccccc2n1CSC1=NCCS1,88.2*,44.9,0.765,0.1,0.6
O=C(O)c1ccc(N2C(=O)C3ON(c4ccccc4)C(c4ccccc4F)C3C2=O)cc1 (stereo unspecified),51.6*,-0.2,nt,0.5,1
Oc1ccc(-c2nc3cnccn3c2Nc2ccc3c(c2)OCCO3)cc1,98.5*,96.5*,nt,0,0
COc1ccc(Nc2ncc(C(=O)O)c3ccccc23)cc1,-10.2,-24.2,0.939,1.1,1.2
CC1CC(NC(=O)CCn2c(=O)oc3ccccc32)CC(C)(C)C1 (stereo unspecified),19.5,11.7,-1.21,0.8,0.9
O=C(Nc1nnc(-c2ccco2)s1)c1ccccc1,13.8,-28.0,-0.0668,0.9,1.3
COCCCNc1ncnc2sc3c(c12)CCC(C)C3 (stereo unspecified),nt,nt,-1.51,nt,nt
Cc1ccc(-c2nc3ncccn3c2Nc2ccc3c(c2)OCO3)o1,nt,nt,-0.0203,nt,nt
CCS(=O)(=O)N1CCN(c2ccc([N+](=O)[O-])c(N3CCOCC3)c2)CC1,nt,nt,1.29,nt,nt
C=C1CCN(c2ccc(C(=O)NCc3ccc(OC)cc3)cc2[N+](=O)[O-])CC1,nt,nt,-2.31,nt,nt
O=C(Nc1ccc(OCC(=O)N2CCN(S(=O)(=O)c3ccccc3)CC2)cc1)c1ccco1,-2.6,3.3,0.217,1,1
Cc1ccccc1S(=O)(=O)Nc1cccnc1,nt,nt,-0.0834,nt,nt
CS(=O)(=O)N(CC(=O)O)c1cccc(Cl)c1,-0.2,-4.2,-0.0403,1,1
COc1ccccc1-c1cc(C(=O)NCc2ccccc2)no1,37.7,-176.7,-3.87,0.6,2.8*
CC(C)c1ccc(NC(=O)CSc2nc3c(c(=O)[nH]2)CCC3)cc1,14.5,59.8*,0.2,0.9,0.4
COc1cc(N2CN=c3s/c(=C\c4ccccn4)c(=O)n3C2)cc(OC)c1OC,22.3,56.4*,-1.19,0.8,0.4
O=C(CN1CCN(c2ccc(Cl)cc2)CC1)Nc1ccc(F)cc1,23.2,49.4,-4.5*,0.8,0.5
Cn1c(=O)c2c(nc(-n3ccnc3)n2Cc2ccc([N+](=O)[O-])cc2)n(C)c1=O,4.1,-7.6,-0.398,1,1.1
c1ccc(-c2nc(Sc3ncnc4c3cnn4-c3ccccc3)n[nH]2)cc1,10.2,31.7,nt,0.9,0.7
COc1ccccc1-c1cc(C(=O)N/N=C/c2sccc2C)c2ccccc2n1,39.0,74.6*,-3.72,0.6,0.3
Cc1ccc(N2C(N)=C(C#N)C3(C(=O)N(C)c4ccccc43)C3=C2CC(C)(C)CC3=O)cc1Cl (stereo unspecified),12.5,54.4*,1.02,0.9,0.5
Nc1ccccc1N1CCN(C(=O)c2ccccc2)CC1,nt,nt,-0.0737,nt,nt
Cc1ccc(-n2nc(C(=O)N/N=C/c3cccc(C(F)(F)F)c3)c3ccccc3c2=O)cc1C,5.6,10.3,-0.442,0.9,0.9
CCOC(=O)C1CCN(C(=O)c2ccco2)CC1,63.1*,24.4,-0.00321,0.4,0.8
SMILES,CYP2C19 inh,CYP2C9 inhib,Cav3 T inh,CYP2C19 activ,CYP2C9 activ
Cc1ccc(S(=O)(=O)Nc2ccc(NC(=O)CN3CCCCC3)c(Cl)c2)cc1,70.6*,100.0*,-2.33,0.3,0
COc1ccccc1Nc1ccc(C(=O)NC2CCCCC2)cn1,24.0,-97.0,-0.223,0.8,2*
CC(NC(=O)c1cc(-c2ccc(Br)cc2)on1)c1ccccc1 (stereo unspecified),3.5,19.3,0.0149,1,0.8
O=C(COC(=O)c1cccc(Oc2ccccc2)c1)NCc1ccco1,14.3,24.6,-0.963,0.9,0.8
COc1ccc(-n2c(SC(CN3CCCCC3)CN3CCCC3=O)nc3ccccc3c2=O)cc1 (stereo unspecified),60.7*,65.4*,-0.994,0.4,0.3
COc1cccc(NC(=O)COc2ccccc2C(N)=O)c1,38.3,20.0,-0.218,0.6,0.8
Cc1cccc(Nc2ncnc3ccccc23)c1,59.3*,45.8,0.429,0.4,0.5
S=C(NCCSCc1ccc(Cl)cc1Cl)Nc1ccccc1,52.4*,-131.3,-3.38,0.5,2.3*
O=C(CN1CCN(Cc2ccccc2Cl)C1=O)NCC1CCCO1 (stereo unspecified),0.0,-46.9,1.05,1,1.5
CC1Cc2ccccc2N1C(=O)CN1CCc2ccccc2C1 (stereo unspecified),92.0*,36.2,-1.55,0.1,0.6
CCCCOc1ccc(-c2nnn(C(C)(C)C(=O)OC)n2)cc1,41.9,56.7*,-0.368,0.6,0.4
CCc1ccc(NC(=O)N(C2CCCCC2)C(C)c2cccnc2)cc1 (stereo unspecified),17.0,15.7,-0.172,0.8,0.8
COCCN(C(=O)Nc1ccccc1)c1ccccc1,15.1,7.2,0.734,0.8,0.9
O=C(NCC1CCCO1)c1ccc2c(c1)S(=O)(=O)c1ccccc1C2=O (stereo unspecified),nt,nt,0.859,nt,nt
COC(=O)c1ccsc1NC(=O)CN1CCN(c2ccc(F)cc2)CC1,91.4*,90.7*,-0.812,0.1,0.1
O=C(Nc1cccnc1)c1ccc(COc2cc(Cl)ccc2Cl)o1,73.9*,60.2*,-2.37,0.3,0.4
CC(C)CCN1C(=O)c2ccc(C(=O)NCc3ccco3)cc2C1=O,29.3,49.2,nt,0.7,0.5
COc1cccc(-c2nnn(CC(C)=O)n2)c1,nt,nt,-0.0332,nt,nt
Cn1c(=Nc2ccccc2)sc2ccccc21,81.2*,41.4,-1.15,0.2,0.6
CC(C)(C)c1cc(NC(=O)c2cc(F)c(F)c(F)c2F)no1,-11.6,-10.4,0.275,1.1,1.1
S=C(NCCSCc1c(Cl)cccc1Cl)Nc1ccccc1,44.3,48.1,-5.77*,0.6,0.5
CCOc1ccc2nc(NCCNC(=O)CC)c(C#N)cc2c1,4.5,-15.1,-1.08,1,1.2
COc1ccc([C@H]2[C@@H](C#N)[C@H](C#N)N3CCCN23)cc1,nt,nt,0.639,nt,nt
COc1ccc(NC(=O)c2sccc2SCc2cccc(C(F)(F)F)c2)cc1,50.5*,68.8*,-5.11,0.5,0.3
Cc1sc2ncnc(N[C@@H](CCC(=O)O)C(=O)O)c2c1C,-8.4,4.5,1.11,1.1,1
O=C(O)CCc1ccc(-c2cccs2)n1-c1ccc(C(=O)O)cc1,-11.5,-103.3,1.41,1.1,2*
N#Cc1cn(CC(=O)O)c2ccccc12,-10.9,-4.0,nt,1.1,1
